Experimental data reported in PubChem BioAssay (Tox21).
Inconclusive results are not listed. Activity calls are given as the source filed them. Unless noted, the call rests on the fitted dose curve; in most records, active means well fitted curve in the direction sought with a large enough effect in the repeat runs; inconclusive means weak or mixed curves; inactive means no such curve, though single readings can be large; an effect the other way counts as inactive or inconclusive.

What was measured:
[1] = A CellTox Green Cytotoxicity Assay to monitor cytotoxicity in HEK293 cells - 32 hour (AID 1224881); further: nearly all actives have a fitted effect of over 40% in size
Method in brief: (§1)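 Each value comes from one timepoint of a single continuous run in which HEK293 cells with CellTox Green were exposed to compound for up to 40 h at 37 C, dye fluorescence rising with cell death.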

[2] = A CellTox Green Cytotoxicity Assay to monitor cytotoxicity in HepG2 cells - 0 hour (AID 1224882); further: nearly all actives have a fitted effect of over 35% in size
Method in brief: (§2)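 Continuous culture of HepG2 cells with a membrane-impermeant DNA dye; rising fluorescence marks dead cells. Compound exposure lasted up to 40 h at 37 C, with reads every 8 h from 0 h.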

[3] = A CellTox Green Cytotoxicity Assay to monitor cytotoxicity in HepG2 cells - 32 hour (AID 1224883); further: nearly all actives have a fitted effect of over 50% in size
Method in brief: as §2

[4] = A CellTox Green Cytotoxicity Assay to monitor cytotoxicity in HEK293 cells - 8 hour (AID 1224884); further: nearly all actives have a fitted effect of over 35% in size
Method in brief: as §1

[5] = A CellTox Green Cytotoxicity Assay to monitor cytotoxicity in HEK293 cells - 16 hour (AID 1224888); further: nearly all actives have a fitted effect of over 35% in size
Method in brief: as §1

[6] = qHTS RealTime-Glo MT Cell Viability Assay in HepG2 cells - 0 hour (AID 1224889); further: nearly all actives have a fitted effect of over 50% in size
Method in brief: (§3)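 Compound treatment began 5 h after plating HepG2 cells (600/well) with NanoLuc luciferase and prosubstrate. Plates stayed at 37 C for 40 h; luminescence was captured at six time points, 0 h through 40 h.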

[7] = A CellTox Green Cytotoxicity Assay to monitor cytotoxicity in HepG2 cells - 8 hour (AID 1224890); further: nearly all actives have a fitted effect of over 45% in size
Method in brief: as §2

[8] = qHTS assay to identify small molecule antagonists of the estrogen receptor alpha (ER-alpha) signaling pathway using the BG1 cell line in the presence of 0.1 nM 17-beta-estradiol - cell viability counter screen (AID 1259241); further: nearly all actives have a fitted effect of over 40% in size
Method in brief: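 Live-cell protease activity (CellTiter-Fluor fluorescence, 30 min) was read in the same wells after VM7Luc4E2 cells had been exposed to compounds with 0.1 nM 17beta-estradiol for 22 hr at 37C.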

[9] = qHTS assay to identify small molecule antagonists of the androgen receptor (AR) signaling pathway using the MDA cell line in the presence of 0.5 nM R1881 - cell viability counter screen (AID 1259242); further: nearly all actives have a fitted effect of over 45% in size
Method in brief: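 Fluorescence from CellTiter-Fluor, which reports protease activity of live cells, was read 30 min after reagent addition to MDA-kb2 cells that had been incubated 16 hr with compound and 0.5 nM R1881.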

[10] = qHTS assay to identify small molecule HDAC inhibitors (AID 1259364); further: top concentration of the series differs between compounds; nearly all actives have a fitted effect of over 45% in size
Method in brief: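 Endogenous HDAC class I/II activity was measured in wild-type HCT-116 cells by HDAC-Glo luminescence after 2 h compound treatment.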

[11] = qHTS assay to identify small molecule HDAC inhibitors - cell viability counter screen (AID 1259365); further: series mostly up to about 92 µM; nearly all actives have a fitted effect of over 50% in size
Method in brief: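 HCT-116 (wild type), 1,500 cells/well, overnight 37C/5% CO2; compound in DMSO 2hr; CellTiter-Glo 30min RT; luminescence read.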

[12] = qHTS assay to identify small molecule antagonists of the sonic hedgehog signaling (Shh) pathway - cell viability counter screen (AID 1259367); further: nearly all actives have a fitted effect of over 55% in size
Method in brief: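 After a 4 hr settling period, 3T3 Gli1-Luc cells were treated with DMSO-dissolved chemicals and conditioned medium, kept 24 hr at 37C in 5% CO2, and assayed for viability by CellTiter-Fluor fluorescence following 1 hr reagent incubation.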

[13] = qHTS assay to identify small molecule agonists of the sonic hedgehog signaling (Shh) pathway (AID 1259368; calls by dose curve;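 further: NIH/3T3-derived 3T3Gli1-Luc cells carrying a stable Gli1-driven firefly luciferase reporter; series mostly up to about 92 µM; nearly all actives have a fitted effect of over 15% in size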)
Method in brief: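 Luminescent signal was taken as a measure of Gli1-controlled luciferase expression in stably transfected NIH/3T3-derived cells that had been treated for 24 hr with compounds delivered in DMSO.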

[14] = qHTS RealTime-Glo MT Cell Viability Assay in HEK293 cells - 8 hour (AID 1224887); further: top concentration of the series differs between compounds; nearly all actives have a fitted effect of over 50% in size
Method in brief: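 qHTS format; HEK293 cells with NanoLuc/prosubstrate reagent, 37 C/5% CO2 for 5 h pre-dosing; compounds 23 nL in DMSO; luminescence at each time point reflects viable cells.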

[15] = qHTS assay to identify small molecule agonists of the sonic hedgehog signaling (Shh) pathway - cell viability counter screen (AID 1259366); further: nearly all actives have a fitted effect of over 50% in size
Method in brief: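 CellTiter-Fluor fluorescence read-out, 1 hr at 37C, added after 23hr compound exposure. Cells: 3T3 Gli1-Luc, an NIH/3T3 clone with stably integrated Gli1-Luc reporter, plated 4hr before compound.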

[16] = qHTS RealTime-Glo MT Cell Viability Assay in HepG2 cells - 16 hour (AID 1224885); further: nearly all actives have a fitted effect of over 50% in size
Method in brief: as §3

[17] = biological target: Estrogen receptor (Homo sapiens) (UniProt P03372); assay: qHTS assay to identify small molecule antagonists of the estrogen receptor alpha (ER-alpha) signaling pathway using the BG1 cell line in the presence of 0.1 nM 17-beta-estradiol (AID 1259244); further: nearly all actives have a fitted effect of over 50% in size
Chain of Estrogen receptor (Homo sapiens) (P03372 whole entry, looked up): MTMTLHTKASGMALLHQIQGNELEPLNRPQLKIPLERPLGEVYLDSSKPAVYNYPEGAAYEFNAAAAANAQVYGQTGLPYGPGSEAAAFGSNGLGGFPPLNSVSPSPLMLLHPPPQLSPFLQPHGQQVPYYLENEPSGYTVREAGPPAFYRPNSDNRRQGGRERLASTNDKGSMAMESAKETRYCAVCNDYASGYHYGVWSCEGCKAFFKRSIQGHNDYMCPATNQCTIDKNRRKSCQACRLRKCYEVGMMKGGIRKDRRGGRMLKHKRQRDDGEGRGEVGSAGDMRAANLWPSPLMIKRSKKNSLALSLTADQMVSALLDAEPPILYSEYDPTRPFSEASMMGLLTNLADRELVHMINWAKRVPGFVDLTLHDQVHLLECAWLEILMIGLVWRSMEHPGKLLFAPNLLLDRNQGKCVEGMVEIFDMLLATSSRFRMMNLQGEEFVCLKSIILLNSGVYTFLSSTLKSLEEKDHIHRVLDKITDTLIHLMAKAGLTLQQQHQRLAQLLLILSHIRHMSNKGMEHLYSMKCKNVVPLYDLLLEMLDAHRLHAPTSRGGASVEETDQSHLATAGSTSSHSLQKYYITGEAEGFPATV
Method in brief: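 Quantitative high-throughput screen in VM7Luc4E2 cells: compound plus 0.1 nM E2 (final), 22 h, 37C, 5% CO2; ONE-Glo added, 30 min room temperature, luminescence measured.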

[18] = qHTS assay to identify small molecule phospholipidosis (PLD) inducers (AID 1259344; active means well fitted curve in the direction sought with a large enough effect; an effect the other way counts as inactive or inconclusive)
Method in brief: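 HepG2 cells grown on collagen I take up LipidTOX Red while exposed to compound for 24 h; after fixation they are imaged at 20x and pit metrics are extracted.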

[19] = qHTS RealTime-Glo MT Cell Viability Assay in HEK293 cells - 24 hour (AID 1224886)
Method in brief: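 Quantitative high-throughput screen of the Tox21 10K library in HEK293: cells and RealTime-Glo reagents plated together, compound added at 5 h, luminescence monitored through 40 h at 37 C.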

Measured: Potency

[C-]1=CC=CC1.[Cl][Zr+2][Cl].c1cc[cH-]c1
not listed: [14] | [15] | [16] | [17] | [18] | [19]
inactive: all other assays above

C1=CCC=C1
not listed: [5] | [16] | [17] | [18] | [19]
inactive: all other assays above

CC(C)c1c(CN(C)C(C)Cc2ccccc2)n(C)n(-c2ccccc2)c1=O (stereo not drawn)
not listed: [6] | [10] | [14] | [19]
inactive: all other assays above

CCCCCON=O
not listed: [11] | [17] | [18] | [19]
inactive: all other assays above

N#CCCl
not listed: [5] | [10] | [17] | [18] | [19]
inactive: all other assays above

CSSC
not listed: [5] | [17] | [18] | [19]
inactive: all other assays above

CCC(C)Nc1c([N+](=O)[O-])cc(C(C)(C)C)cc1[N+](=O)[O-] (stereo not drawn)
not listed: [14] | [18] | [19]
inactive: all other assays above

CC1(C)C(C=C(Cl)Cl)C1C(=O)OC(C#N)c1ccc(F)c(Oc2ccccc2)c1 (stereo not drawn)
not listed: [14] | [16] | [18]
inactive: all other assays above
